Source: PubChem BioAssay (several laboratories)
The list is not random: actives were taken first. Their share in the collection is about 2.8%.
Beta2AR agonist: beta2AR agonists driving receptor internalization, primary screen, cell-based, FAP fluorogen, flow cytometry. response, % (no concentration beside the values). Am2.2-beta2AR cells. Beta-2 adrenergic receptor (Homo sapiens), P07550. 340,000 compounds, 0.43% hits;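 active = response above a set limit, near 3 SD of response in nonfluorescent compounds, cut at about 42% in these data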
Target sequence (P07550 whole entry, looked up): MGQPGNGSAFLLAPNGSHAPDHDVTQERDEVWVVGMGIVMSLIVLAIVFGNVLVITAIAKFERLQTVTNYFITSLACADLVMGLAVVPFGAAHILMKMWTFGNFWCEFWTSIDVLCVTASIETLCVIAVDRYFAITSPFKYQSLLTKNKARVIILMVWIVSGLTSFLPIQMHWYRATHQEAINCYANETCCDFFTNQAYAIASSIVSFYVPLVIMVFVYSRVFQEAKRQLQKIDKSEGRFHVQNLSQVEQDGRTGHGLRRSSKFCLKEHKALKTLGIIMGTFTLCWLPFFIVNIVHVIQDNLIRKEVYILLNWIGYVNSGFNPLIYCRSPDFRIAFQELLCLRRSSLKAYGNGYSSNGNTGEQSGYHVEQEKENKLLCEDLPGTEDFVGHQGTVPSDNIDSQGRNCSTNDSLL
Peg3 promoter: Peg3 promoter-driven luciferase inhibitors, primary screen, cell-based, HeLa, luciferase luminescence; inhibition, % at 20 µM; 360,000 compounds, 1.7% hits; HeLa PEG-Prom luciferase reporter, overnight; AID 588405, 2011;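 active = inhibition of at least 50% at 20 µM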
HIF-2a block: HIF-2a reporter inhibitors, primary screen, luminescence, 786-0 RCC cells | 786-0 RCC cells HIF-2a reporter, luciferase luminescence, overnight | inhibition, % at 18.8 µM | 360,000 compounds, 0.72% hits;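 active = inhibition of the luminescence signal of 40% or more relative to plate controls, in a single-dose primary screen at 18.75 µM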
KKLEB cytotox: cytotoxicity in KKLEB CF airway cells, primary screen, cytotoxicity control for CF NF-kB inhibitor project, cell-based, uHTS, fluorescence assay plates. 360,000 compounds, 0.36% hits. activity change (cytotoxicity), % at 5 µM. KKLEB CF airway cells viability, ATPlite luminescence, overnight; hits give low values; cells stimulated with P. aeruginosa culture filtrate. AID 602141, 2011;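 active = corrected activity change at or below -50% at 5 µM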
CF NFkB block: inhibitors of PAF-induced NF-kB signaling, primary screen, cell-based, GFP fluorescence, uHTS; KKLEB NF-kB-GFP reporter, GFP fluorescence overnight; inhibition, % at 5 µM; 360,000 compounds, 0.86% hits; AID 588850, 2011;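 active = at least 50% inhibition at 5 µM, scaled per plate between neutral and stimulator controls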;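 also: PAF is a Pseudomonas aeruginosa culture filtrate used as stimulus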
MITF TRPM1 inh: inhibitors of MITF-dependent TRPM1 promoter reporter, primary screen, cell-based, SK-MEL-5, single point, luciferase; SK-MEL-5 TRPM1 promoter luciferase, 24 h; inhibition, % at 12.5 µM; 330,000 compounds, 0.83% hits; AID 488899, 2010;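 active = mean inhibition across replicates of 60% or more, whatever share of single replicates reaches that level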
CF NFkB conf: inhibitors of PAF-induced NF-kB signaling, retest, confirmation, cell-based, GFP fluorescence, single concentration; shares compounds with CF NFkB block; KKLEB CF airway cells, overnight; inhibition, % at 5 µM; 1,300 compounds, 64% hits; AID 602472, 2012; in the data active = inhibition above about 40%;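 also: stimulus PAF is a Pseudomonas aeruginosa filtrate and not platelet activating factor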
Numbers stand for hits; i = inactive; nt = not tested or not shown.

SMILES | Beta2AR agonist | Peg3 promoter | HIF-2a block | KKLEB cytotox | CF NFkB block | MITF TRPM1 inh | CF NFkB conf
COCC(=O)N(C)C[C@H]1Oc2ncc(C#C[C@H](C)O)cc2C(=O)N([C@@H](C)CO)C[C@H]1C | nt | i | i | i | i | nt | nt
CC(=O)Oc1ccc(OC(C)=O)c(SCCCCCCl)c1 | i | i | i | i | 57.7 | i | i
CC(=O)N1CCc2c(sc(NC(=O)c3ccc([N+](=O)[O-])o3)c2C(N)=O)C1 | nt | 97.2 | i | i | 95.6 | nt | i
CC(C)C[C@H]1CN(CCCC[C@@H]2CNC(=O)C(=O)N2Cc2ccccc2)C(=O)C(=O)N1Cc1ccccc1 | nt | nt | i | nt | nt | nt | nt
CCc1cc2cc3c(cc2nc1SCC(=O)Nc1cc(C)on1)OCO3 | i | i | i | i | 55 | i | 43
COc1ccc(C2CC(c3ccccc3)=NN2C(=O)COC(=O)c2ccc(S(C)(=O)=O)cc2)cc1 (stereo not drawn) | i | i | i | i | 55 | i | 46
Cc1ccc(S(=O)(=O)c2c(C(=O)c3ccccc3)cnc3cc4c(cc23)OCCO4)cc1 | i | i | i | i | 51 | i | i
O=C(COC(=O)c1ccc2[nH]c3c(c2c1)CCCC3)Nc1ccc(Cl)cc1Cl | i | i | i | i | i | i | nt
O=C1NC[C@H](CCCCN2C[C@H](Cc3ccc(O)cc3)N(Cc3ccccc3)C(=O)C2=O)N(Cc2ccccc2)C1=O | nt | nt | i | nt | nt | nt | nt
CCOc1ccc(NC(=O)NC23CC4CC(CC(C4)C2)C3)cc1 | i | i | i | i | i | i | nt
Cc1cc(Cl)ccc1C(O)c1ncc(-c2ccccc2Cl)[nH]1 (stereo not drawn) | nt | i | i | i | i | nt | nt
Nc1c(-c2ccc(C(F)(F)F)cc2)nc2ncccn12 | nt | nt | i | nt | nt | nt | nt
CCN1CCN(Cc2ccc(NC(=O)c3ccc(C)c(NC(=O)c4cc(-c5ccc(Br)cc5)n[nH]4)c3)cc2C(F)(F)F)CC1 | i | i | i | i | 51.1 | i | 66.6
CCC(=O)N1CCC1(C)C(=O)Nc1ccc(F)cc1 (stereo not drawn) | nt | i | i | i | i | nt | nt
COc1cccc(-n2nc(C(N)=O)c(O)cc2=O)c1 | i | i | i | i | i | i | nt
CCOCc1nnc(NC(=O)c2c(-c3ccccc3)noc2C)s1 | i | i | i | i | i | i | nt
O=C(Cc1ccc(F)cc1)Nc1cc(S(=O)(=O)N2CCOCC2)ccc1N1CCCCC1 | nt | i | i | i | i | nt | nt
Fc1cccc(Cc2c(C3CCCCC3)nc3c4ccccc4ccn23)c1 | nt | nt | i | nt | nt | nt | nt
Cc1ccc(C(C(=O)NCc2ccccc2)N(Cc2cccs2)C(=O)c2ccc3c(c2)OCCO3)cc1 (stereo not drawn) | i | 63.1 | i | i | 90.7 | i | 104.7
Cn1c(=O)c2c(nc(Oc3ccc4ccccc4c3)n2C)n(C)c1=O | i | i | i | i | 55 | i | 69
O=C(COC(=O)c1ccc2[nH]c3c(c2c1)CCCC3)Nc1ccccc1Cl | i | i | i | i | 56.3 | i | 54.0
O=C(CSc1nnc(-c2cccs2)n1-c1cccc(Cl)c1)c1cccc2c1OCCO2 | i | i | i | i | i | i | nt
Cc1ccc(-c2ccc(CN3C(C(C)C)C(=O)N(Cc4cn(CCC5OCCO5)nn4)CCS3(=O)=O)cc2)c(C)c1 (stereo not drawn) | nt | i | i | i | 64.7 | nt | i
COc1ccc(OC)c(-c2cc(C(=O)Nc3ccccc3C(N)=O)c3ccccc3n2)c1 | i | 54.1 | i | i | 79.6 | nt | i
